# Only a sample is shown.
# Pf growth 96h = Primary qHTS for delayed death inhibitors of the malarial parasite plastid, 96 hour incubation; hit rate 6.9% among 320,000; P. falciparum luciferase reporter growth, 96 h; Potency, µM (doses to about 28.7 µM), for the others: at the top dose activity change, negative = inhibition, usual class: inhibitors; also: potency is read from the fitted curve at half-maximal effect; % is scaled to controls: 0 for no effect and ±100 for the full control effect
#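 Erythrocytes infected with luciferase-expressing P. falciparum were dispensed at 2% hematocrit and 0.05% parasitemia (final), then incubated with compounds 96 hours at 37 C in 5% CO2. Luminescence after detection reagent addition reported growth.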
# NS1 function inh = qHTS Assay for Inhibitors of Influenza NS1 Protein Function. AID 2326, 2010. Potency, µM (series often up to 46.1 µM), inactives show at the top dose activity, positive = more growth. hit rate 0.4% among 270,000; calls by dose curve; also: potency is read from the fitted curve at half-maximal effect; actives are rising curves; nearly all actives have a fitted effect of over 50% in size
#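 A cell-based growth assay was used: compounds that relieve NS1-induced slow growth of budding yeast raise OD600. Assay medium was yeast nitrogen base with ammonium sulphate and -URA supplement, pH 6.0, with 2% galactose.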
# Pf growth 48h = Primary qHTS for delayed death inhibitors of the malarial parasite plastid, 48 hour incubation. Potency, µM (series often up to 28.7 µM), inactives show top-dose activity change, negative = inhibition, hits mostly inhibitors. hit rate 5.9% among 310,000. P. falciparum luciferase growth in erythrocytes, 48 h. AID 504832, 2011; also: potency is read from the fitted curve at half-maximal effect; % is scaled to controls: 0 for no effect and ±100 for the full control effect
#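 Luciferase-expressing P. falciparum in infected erythrocytes (2% hematocrit, 0.1% parasitemia final) in RPMI 1640/0.5% Albumax were exposed to compound for 48 hours at 37 C, 5% CO2; growth read as luminescence.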
# CHX counter-1 = Cycloheximide Counterscreen for Small Molecule Inhibitors of Shiga Toxin | cell reporter, cycloheximide protein synthesis inhibition counterscreen | max response, % | hit rate 12% among 300,000; in the data active = max response mostly above about 13%, no sharp cut-off; inactive = mostly below about 14%; also: read at 38.3 µM for the half of the compounds with a filed dose; 0% is about no effect
# Giardia FBPA inh-1 = qHTS Assay for Inhibitors of Fructose-1,6-bisphosphate Aldolase from Giardia Lamblia; A8B2U2; purified Giardia FBPA; Potency, µM (top dose mostly 59.6 µM), inactives show at the top dose activity, negative = inhibition, hits mostly inhibitors; hit rate 0.71% among 290,000; also: potency is read from the fitted curve at half-maximal effect; % is scaled to controls: 0 for no effect and ±100 for the full control effect; nearly all actives have a fitted effect of over 55% in size
# Target sequence (A8B2U2 whole entry, looked up): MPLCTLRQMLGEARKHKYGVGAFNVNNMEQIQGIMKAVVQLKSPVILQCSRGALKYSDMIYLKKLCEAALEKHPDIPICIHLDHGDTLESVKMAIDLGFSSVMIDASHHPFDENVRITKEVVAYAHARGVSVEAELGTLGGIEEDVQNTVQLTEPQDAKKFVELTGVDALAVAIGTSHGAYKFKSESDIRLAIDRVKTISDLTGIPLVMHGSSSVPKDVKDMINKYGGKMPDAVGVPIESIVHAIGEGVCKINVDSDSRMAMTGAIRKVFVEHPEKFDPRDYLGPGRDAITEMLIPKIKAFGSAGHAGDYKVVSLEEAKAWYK
#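 Giardia FBPA (40 nM reagent) was preincubated 10 min at RT with compound (up to 57.5 uM final), then substrate plus GAPDH/TPI/NAD/arsenate coupling system with diaphorase/resazurin was added; resorufin fluorescence (525/598 nm) was read after 20 min.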
# Shiga toxin inh = A qHTS for Small Molecule Inhibitors of Shiga Toxin | Vero cells, Shiga toxin protein synthesis inhibition reporter | hit rate 9.2% among 290,000 | inhibition, % at 38.7 µM; in the data active = inhibition mostly above about 28%, no sharp cut-off; inactive = mostly below about 43%; also: 0% is about no effect
# CHX counter-2 = Cycloheximide Counterscreen for Small Molecule Inhibitors of Shiga Toxin (Confirmatory). Potency, µM (series often up to 38.3 µM), for inactives: top-dose activity (activation), hits mostly activators. Cycloheximide counterscreen, protein synthesis reporter, Shiga toxin assay. shares compounds with Shiga toxin inh. hit rate 3% among 510; calls by dose curve; also: potency is read from the fitted curve at half-maximal effect; 0% is about no effect
# Flu NS1 inh = Assay for Inhibitors of Influenza NS1 Protein Function: Hit Validation; shares compounds with NS1 function inh; influenza NS1 function cell assay, 15-point titration; activity change, negative = inhibition, % at 32.9 µM; 1,400 tested, under 10 active; AID 492980, 2010; calls by dose curve; also: 0% is about no effect
# Giardia growth = qHTS Assay for Inhibitors of Fructose-1,6-bisphosphate Aldolase from Giardia Lamblia: Giardia lamblia growth inhibition; hit rate 5% among 1,500; Potency, µM (doses to about 57.5 µM), inactives show at the top dose activity change, negative = inhibition, most hits filed as inhibitors; Giardia lamblia trophozoite growth inhibition; AID 2785, 2010; shares compounds with Giardia FBPA inh-1;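 also: potency is read from the fitted curve at half-maximal effect; trophozoites exposed to compound for 48 h at 37 °C; % is scaled to controls: 0 for no effect and ±100 for the full control effect; nearly all actives have a fitted effect of over 70% in size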
# Mammal cell tox = qHTS Assay for Inhibitors of Fructose-1,6-bisphosphate Aldolase from Giardia Lamblia: Mammalian cellular toxicity | shares compounds with Giardia FBPA inh-1 | mammalian cell viability counter-screen, qHTS | Potency, µM (highest dose often 57.5 µM), for inactives: top-dose viability change, negative = toxicity, actives largely listed as inhibitors | hit rate 4% among 1,500;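 also: Chinese hamster ovary cells used as mammalian cytotoxicity surrogate; viability measured as cellular ATP by luminescence; potency is read from the fitted curve at half-maximal effect; compound exposure lasted 48 h before reading; % is scaled to controls: 0 for no effect and ±100 for the full control effect; nearly all actives have a fitted effect of over 60% in size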
# Giardia FBPA inh-2 = qHTS Assay for Inhibitors of Fructose-1,6-bisphosphate Aldolase from Giardia Lamblia: Primary screen confirmation; hit rate 5% among 1,500; Potency, µM (titrated, usually from 57.5 µM), inactives show at the top dose activity change, negative = inhibition, usual class: inhibitors; AID 2787, 2010; purified Giardia aldolase enzyme activity, qHTS; shares compounds with Giardia FBPA inh-1; also: potency is read from the fitted curve at half-maximal effect; % is scaled to controls: 0 for no effect and ±100 for the full control effect; nearly all actives have a fitted effect of over 45% in size
# Rabbit aldolase = qHTS Assay for Inhibitors of Fructose-1,6-bisphosphate Aldolase from Giardia Lamblia: Rabbit FBPA Selectivity | Rabbit muscle FBPA enzyme inhibition, selectivity counter-screen | hit rate 4% among 1,500 | shares compounds with Giardia FBPA inh-1 | Potency, µM (titrated, usually from 57.5 µM), for the others: at the highest dose activity, negative = inhibition, actives largely listed as inhibitors; also: potency is read from the fitted curve at half-maximal effect; % is scaled to controls: 0 for no effect and ±100 for the full control effect; nearly all actives have a fitted effect of over 60% in size
# Target sequence (P00883 whole entry, looked up): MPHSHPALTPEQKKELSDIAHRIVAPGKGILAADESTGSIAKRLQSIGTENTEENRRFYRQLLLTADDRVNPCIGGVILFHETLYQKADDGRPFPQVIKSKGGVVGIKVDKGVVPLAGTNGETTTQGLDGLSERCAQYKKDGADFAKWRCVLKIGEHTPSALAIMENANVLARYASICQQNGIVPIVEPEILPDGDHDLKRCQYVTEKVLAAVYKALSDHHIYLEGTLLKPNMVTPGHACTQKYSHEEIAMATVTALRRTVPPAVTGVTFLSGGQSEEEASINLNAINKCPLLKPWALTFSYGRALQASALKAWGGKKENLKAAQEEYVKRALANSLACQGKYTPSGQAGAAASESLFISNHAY
# GAPDH coupling = qHTS Assay for Inhibitors of Fructose-1,6-bisphosphate Aldolase from Giardia Lamblia: Coupling assay counterscreen confirmation | shares compounds with Giardia FBPA inh-1 | GAPDH coupling enzyme counterscreen, biochemical, qHTS | Potency, µM (titrated, usually from 57.5 µM), without a hit: at the highest dose activity change, negative = inhibition, actives largely listed as inhibitors | hit rate 6% among 1,500 | AID 2795, 2010; also: potency is read from the fitted curve at half-maximal effect; % is scaled to controls: 0 for no effect and ±100 for the full control effect; nearly all actives have a fitted effect of over 55% in size
# Numbers without * were called inactive; u = inconclusive; x = not tested or not shown; [ ] = remark or other dose. Unless noted, calls follow the shape of the dose curve; as a rule, active = well fitted curve in the direction sought with a large enough effect; inconclusive = small, poorly fitted or top-dose-only effect, or another doubt; inactive = no such curve, though single readings can be large; an effect the other way counts as inactive or inconclusive.
SMILES,Pf growth 96h,NS1 function inh,Pf growth 48h,CHX counter-1,Giardia FBPA inh-1,Shiga toxin inh,Flu NS1 inh,others
CC(=O)Nc1ccc(N/C=C/C(=O)c2ccc(Br)cc2)cc1,29.4%,10.2%,92.6%,-1.8,-4.6%,4.1,x,
O=C(COc1ccc2c(c1)oc(=O)c1ccccc12)NC(Cc1ccc(Cl)cc1)C(=O)O (stereo unspecified),25.4%,11.2µM*,41.9%,-0.9,u,-5.8,21.9,
N#C/C(=C/c1ccc([N+](=O)[O-])cc1)C(N)=O,8.1%,0.2%,0.0%,-2.8,-18.7%,-9.0,x,
CC1CCCN(C(=O)c2ccc3nc[nH]c3c2)C1 (stereo unspecified),23.5%,3.8%,x,-2.8,-8.4%,-18.4,x,
Cc1ccc(C(=O)N/N=C/c2ccc(-c3cccc(C(F)(F)F)c3)o2)cn1,-0.7%,0.8%,-18.0%,-3.9,6.3%,16.1,x,
CCOc1ccccc1CNc1nc2ccccc2n1C,3.0%,0.8%,-29.4%,6.9,-5.4%,10.0,x,
COC(=O)Cc1[nH]nc2c1C(c1ccc(O)c(OC)c1)C(C#N)=C(N)O2 (stereo unspecified),5.9%,10µM*,6.5%,-3.5,-9.6%,-5.6,u,
Cc1ccc(-c2nc(CS(=O)(=O)CC(=O)NC3CCCCC3C)c(C)o2)cc1 (stereo unspecified),63.5%,3.16µM*,x,-5.9,0.0%,-16.4,-26.2,
O=C(CS(=O)(=O)c1ccc(F)cc1)Nc1nnc(-c2cccs2)o1,-1.3%,x,1.5%,x,x,x,x,
Oc1ccc(C2C[C@H]3CC[C@@H]2C3)cc1O (stereo partly specified),-5.8%,-35.8%,-11.0%,1.3,28.2µM*,33.6*,x,CHX counter-2=0.3%;Giardia growth=-18.2%;Mammal cell tox=-5.2%;Giardia FBPA inh-2=14.1µM*;Rabbit aldolase=31.6µM*;GAPDH coupling=31.6µM*
CN1C2CCC1CC(NS(=O)(=O)c1ccc(C#N)cc1)C2 (stereo unspecified),30.8%,0.7%,66.3%,-0.6,x,-5.2,x,
O=C(NCc1ccccc1)c1cccc(OCC(=O)N2CCN(C(=O)c3ccco3)CC2)c1,x,u,-25.7%,10.2,-10.0%,4.0,11.0,
CCCCN(C(=O)Cn1nnc2ccccc21)C(C(=O)NCc1ccco1)c1ccncc1 (stereo unspecified),-9.2%,-11.9%,8.0%,7.3,-26.6%,-13.1,x,
CC(c1ccccc1)N1CC(C(=O)Nc2ccc(F)cc2)CC1=O (stereo unspecified),u,x,-17.7%,x,x,x,x,
COc1ccc(C(=O)N/C(=C/c2cccnc2)C(=O)Nc2cccc(C(C)=O)c2)cc1OC,2.9%,-0.8%,0.0%,3.3,4.4%,-4.9,x,
CCOC(=O)c1[nH]cnc1C(=O)N1CCN(C(=O)OC(C)(C)C)CC1,25.1%,x,11.7%,x,x,x,x,
C=CCCC(=O)Nc1ccc(Br)cn1,3.6%,-5.1%,14.2%,27.5,0.1%,30.8,x,
COc1ccc(NC(=O)[C@H](C)NC(=O)C2CCN(S(=O)(=O)c3ccc(C)cc3)CC2)cc1OC,22.2%,-12.2%,3.7%,-4.0,-2.4%,-1.9,x,
Cc1ccnc(NC(=O)CCC(=O)N(CC(=O)NC2CCCCC2)c2ccc3c(c2)OCO3)c1,-12.1%,22.4µM*,-9.9%,8.0,-0.6%,34.4,-8.9,
CCOC(=O)/C=C1\NC(C)(C)Cc2cc(OC)c(OC)cc21,0.0%,2.1%,44.3%,-2.9,-4.2%,-20.5,x,
Cc1nn2c(=O)c(NC(=O)c3ccc(F)cc3)cnc2s1,7.3%,2.2%,20.7%,-2.2,0.1%,16.1,x,
Cc1ccc(O)c(NC(=O)c2ccc3c(c2)C(=O)N(Cc2ccco2)C3=O)c1,15.9%,-35.4%,0.8%,14.7,x,-11.6,x,
O=S(=O)(NCc1ccccn1)c1ccccc1,43.0%,-1.7%,x,-4.8,-6.8%,20.4,x,
CCOC(=O)Nc1ccc2c(CN3CCN(S(=O)(=O)c4ccccc4)CC3)cc(=O)oc2c1,6.57µM*,8.91µM*,9.28µM*,0.0,-4.7%,-7.6,4.1,
CCC(C)(C)NC(=O)C(c1cccnc1)N(C(=O)c1csnn1)c1ccccc1 (stereo unspecified),1.8%,-6.2%,24.7%,5.7,12.2%,16.0,x,

# High-throughput results as filed in PubChem BioAssay.
